Records with an inconclusive call do not appear. Where a call stands in place of a potency, no number is given. Active and inactive are the calls of the source. Calls come from the whole dose curve; as a rule, active = well fitted curve in the direction sought with a large enough effect; inconclusive = small, poorly fitted or top-dose-only effect, or another doubt; inactive = no such curve, though single readings can be large or run the other way.
Assay: qHTS for Inhibitors of the vitamin D receptor (VDR): Hit Validation using a Texas Red Assay (AID 602201)
Settings: VDR coregulator binding, Texas Red fluorescence polarization, agonist-bound VDR ligand-binding domain; series mostly up to 57.1 µM
Method in brief: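 After a 2-hour room-temperature incubation, polarization of Texas-Red emission was read (Ex 595 nm/Em 615 nm). Final mix contained 7 nM Texas Red, 1.5 uM VDR-LBD and LG19078.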
Potency is the fitted concentration of half-maximal effect.

Row | Structure (SMILES) | Potency
1 | O=C(CCS(=O)(=O)c1nc(-c2cccs2)cc(C(F)(F)F)n1)Nc1cc(Br)ccc1O | 5.62 µM (active)
2 | CC(C)(C)c1nnc(NS(=O)(=O)c2ccc([N+](=O)[O-])cc2)s1 | 25.1 µM (active)
3 | CC1=CC(=O)C(C(C)C)=CC1=NC(=O)c1ccc(C)cc1 | inactive
4 | O=c1nc(/C=C/c2cc([N+](=O)[O-])ccc2Cl)cc(C(F)(F)F)[nH]1 | 3.55 µM (active)
5 | CCOc1cc(/C=C2/C(=O)ON=C2C)cc(Br)c1O | inactive
6 | O=C(NC1CCCCCC1)C(=S)N1CCOCC1 | inactive
7 | c1ccc(OCc2nn3c(Cn4nnc5ccccc54)nnc3s2)cc1 | 14.1 µM (active)
8 | O=C(/C=C/c1cc(Br)ccc1O)c1ccco1 | inactive
9 | O=[N+]([O-])c1ccccc1-c1ccc(C(=S)N2CCCC2)o1 | inactive
10 | CCOC(=O)/C(=C\c1cccc(O)c1)c1nc2sc(C)c(C)c2c(=O)[nH]1 | inactive
11 | Cc1nnc(NC(=O)c2nc(S(=O)(=O)Cc3ccccc3)ncc2Cl)s1 | 22.4 µM (active)
12 | CCN(CC)c1ccc(NC(=O)c2cccc(C)c2)cc1S(=O)(=O)Nc1ccccc1OC | inactive
13 | COc1ccc(N2C(=O)C(Cl)=C(Oc3cccc(OC)c3)C2=O)cc1 | 2.82 µM (active)
14 | Cc1cccc2c1N(Cc1ccccc1OCCC(C)C)C(=O)C2=O | 12.6 µM (active)
15 | COC(=O)c1cc(=O)n(Cc2ccco2)c(=Nc2ccc(F)c(Cl)c2)s1 | 10 µM (active)
16 | COc1cc(/C=C/C(=O)c2ccc(F)cc2)cc(OC)c1OC | inactive
17 | CCS(=O)(=O)c1ncc(Cl)c(C(=O)N2CCN(c3cccc(Cl)c3)CC2)n1 | 2.82 µM (active)
18 | CC1=NNC(=O)/C1=C\c1cn(-c2ccccc2)nc1-c1ccccc1 | 3.16 µM (active)
19 | CC(=O)Nc1cccc(C(=O)/C=C/c2ccc(Br)cc2)c1 | 5.62 µM (active)
20 | Cc1nc2c3cc(F)ccc3n(Cc3ccccc3)c2s1 | inactive

Row | Structure (SMILES) | Potency
21 | CN1CCN(C(=O)c2sc(=S)n(-c3ccccc3)c2N)CC1 | inactive
22 | Cc1cccc(/C=C/C(=O)c2ccc([N+](=O)[O-])o2)c1 | 1.78 µM (active)
23 | O=C(Cc1ccccc1Cl)NC1(O)C(=O)c2ccccc2C1=O | inactive
24 | Cc1nc(NC(=O)c2ccc(Cl)cc2)sc1Cc1ccc2c(c1)OCO2 | inactive
25 | Oc1ccc(N=C/C=C/c2cccc(Br)c2)cc1-c1nc2ccccc2s1 | 15.8 µM (active)
26 | c1ccc(CCc2nn3c(Cn4cnc5ccccc54)nnc3s2)cc1 | 28.2 µM (active)
27 | O=[N+]([O-])c1c(NCCCO)cc(Sc2ccc(Cl)cc2)c2nonc12 | 15.8 µM (active)
28 | O=C1NN(c2ccccc2)C(=O)/C1=C\c1cccc(OC(=O)c2cccs2)c1 | inactive
29 | O=C(/C=C/c1ccccc1Cl)c1cccnc1 | inactive
30 | CC(C)(C)c1cc(=O)n(-c2ccccc2)[nH]1 | 12.6 µM (active)
31 | CC(C)(C)C1C/C(=C/c2ccccn2)C(=O)/C(=C/c2ccccn2)C1 (stereo not given) | 3.16 µM (active)
32 | COc1cc(/C=C2\C(=O)ON=C2c2ccccc2)cc(Cl)c1O | inactive
33 | COc1cccc(/C=C/c2[nH]c(=O)[nH]c(=O)c2[N+](=O)[O-])c1O | inactive
34 | Nc1nc(-c2cccc(F)c2)cs1 | inactive
35 | Cc1ccc(NC(=O)c2nc(S(=O)(=O)Cc3ccccc3F)ncc2Cl)cc1 | 2.82 µM (active)
36 | Cc1c(Cc2ccc3c(c2)OCO3)sc(NC(=O)c2cccc3ccccc23)c1C(N)=O | 28.2 µM (active)
37 | O=C1Nc2ccc(Br)cc2C1=Nc1cccnc1 | inactive
38 | O=C(O)CCNc1ccc(NCCC(=O)O)c2c1C(=O)c1ccccc1C2=O | 8.91 µM (active)
39 | N#Cc1c(Nc2ccc(Cl)cc2)s[nH]c1=O | inactive
40 | CCN(CC)S(=O)(=O)c1cc(NC(=O)c2ccc3c(c2)NC(=O)C(C)S3)ccc1C (stereo not given) | inactive

Reference: PubChem BioAssay (NCATS)
